Drawing on the supplement of paper PMC9588786, this text covers relative cell viability for six compounds.

± gives the standard deviation of the averaged measurements.
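Note: viability read as CCK-8 absorbance at 450 nm in cells co-exposed to the GPX4 inhibitor RSL3, relative to a 0.01% DMSO vehicle control.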

This experiment deals with HT-1080. Description: relative cell viability with RSL3 co-treatment (fraction of control); higher = stronger protection from RSL3-induced ferroptosis (higher viability). The note with it: 10 µM.
As for `O=C(NOC[C@H](O)CO)c1ccc(F)c(F)c1Nc1ccc(I)cc1F`, the relative cell viability came to 0.897 ± 0.032. Consider `CN1CCC(CNc2ccc3ncc(-c4cccc(OC(F)(F)F)c4)n3n2)CC1` [SGI-1776 free base], for which the relative cell viability was 0.507 ± 0.16.

`S=C(NCc1ccc2c(c1)OCO2)N1CCN(c2ncnc3c2oc2ccccc23)CC1` [Amuvatinib (MP-470)]: the relative cell viability amounted to 0.55 ± 0.072. With `Cc1c(Cn2c(C)nc3c(C(=O)O)cc(N4CCOCC4)cc32)cccc1C(F)(F)F` the figure was 0.823 ± 0.045; with `CCc1nc(-c2cccc(C)c2)c(-c2ccnc(NC(=O)c3ccccc3)c2)s1`, 0.783 ± 0.1. With `Cc1ccc2nc(NCCN)c3ncc(C)n3c2c1` the figure was 0.703 ± 0.015.
